A selection: hits, their analogues and other compounds. The true share with any hit is near 7.6%.
Giardia kill – Giardia lamblia killing; Giardia lamblia trophozoite viability; 340,000 compounds, 0.15% hits; activity change, % at 7.66 µM, hits read low; AID 540267; in the data active = activity change below about -80%; inconclusive = between about -30% and that limit;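 also: parasites exposed to compound for two days anaerobically before the ATP read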
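Each well holds 100 Giardia trophozoites and compound. After two days (48 hrs) at 37 deg C in anaerobic conditions, ATP is quantified by luminescence.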
VP16 counter – inhibits Gal4-VP16 luciferase reporter, ROR gamma counter-screen; AID 2546; Potency, µM (titrated, usually from 53.6 µM), usual class: inhibitors; 310,000 compounds, 3.5% hits; Drosophila S2 Gal4-VP16 UAS-luciferase, luminescence, 20 h;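 also: Gal4-VP16 expression switched on by copper sulfate through the metallothionein promoter; nearly all actives have a fitted effect of over 50% in size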
BRCA1 expr act – activators of BRCA1 expression. MCF7-BRCA1-FFLuc reporter, luminescence, 48 h; response scale: scaled: vehicle 0%, 10 µM genistein 100%. Potency, µM (titrated, usually from 46.1 µM), actives largely listed as activators. 380,000 compounds, 1.1% hits; also: nearly all actives have a fitted effect of over 80% in size
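First, MCF7-BRCA1-FFLuc cells (2000/well) attach for 2 h; next, compounds are pin-added and incubated 48 h at 37 °C; finally, luciferase reagent is added and luminescence read after 15 min.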
RORg inh – ROR gamma (mouse) transcription inhibition | Drosophila S2 Gal4-RORgamma UAS-luciferase reporter, 20 h | Potency, µM (doses to about 53.6 µM), most hits filed as inhibitors | 310,000 compounds, 5.4% hits | AID 2551; also: nearly all actives have a fitted effect of over 60% in size
Target sequence (P51450 whole entry, looked up, the tested form may be a part): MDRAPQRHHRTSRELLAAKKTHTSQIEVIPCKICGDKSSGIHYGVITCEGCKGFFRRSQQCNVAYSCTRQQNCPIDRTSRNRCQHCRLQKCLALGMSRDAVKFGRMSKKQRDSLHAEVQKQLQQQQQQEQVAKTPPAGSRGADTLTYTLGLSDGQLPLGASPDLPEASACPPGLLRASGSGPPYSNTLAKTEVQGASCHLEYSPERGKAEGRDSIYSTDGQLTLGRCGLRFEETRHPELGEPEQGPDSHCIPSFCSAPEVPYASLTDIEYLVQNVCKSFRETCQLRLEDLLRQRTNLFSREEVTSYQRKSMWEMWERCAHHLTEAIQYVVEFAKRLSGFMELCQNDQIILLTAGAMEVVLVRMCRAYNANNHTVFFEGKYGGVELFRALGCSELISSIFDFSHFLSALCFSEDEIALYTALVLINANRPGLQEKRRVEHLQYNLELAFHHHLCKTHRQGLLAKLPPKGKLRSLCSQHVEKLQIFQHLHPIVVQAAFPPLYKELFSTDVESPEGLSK
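Read-out: Photinus luciferase luminescence; inhibitors lower reporter signal. Insect Schneider cells with Gal4-ROR gamma fusion under metallothionein promoter, UAS reporter; 700 uM final copper sulfate induction, 20 hr, ambient temperature.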
ELG1 DNA repair – inhibitors of ELG1-dependent DNA repair in HEK293T cells. 330,000 compounds, 2.3% hits. Potency, µM (top dose mostly 46.1 µM), actives largely listed as inhibitors. HEK293T ELG1-luciferase reporter, luminescence, 16 h; DNA damage induced by 5-fluorouridine. AID 504467; also: nearly all actives have a fitted effect of over 55% in size
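5-Fluorouridine DNA damage + compound/DMSO, 2,000 cells/well, 16 h, 37 °C/5% CO2. ONE-Glo, 30 min RT, luminescence. Readout = decrease in reporter signal.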
p53 reactivator – restores transcriptional activity of mutant p53; H1299 p53-A138V BP100-luciferase reporter, luminescence, 24 h; 320,000 compounds, 0.063% hits; AID 504706; Potency, µM (doses to about 92.2 µM), most hits filed as activators; also: nearly all actives have a fitted effect of over 45% in size
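p53-null H1299 cells stably carrying temperature-sensitive p53-A138V and a BP100-luciferase reporter were pinned with compounds (4-point, 1:5 series) and held 24 hrs at 37 deg C. Luminescence was read 10 min after detection reagent.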
Numbers stand for hits; – = inactive; ? = inconclusive; · = no result given; [ ] = remark or other dose. Unless noted, calls follow the shape of the dose curve; as a rule, active = well fitted curve in the direction sought with a large enough effect; inconclusive = small, poorly fitted or top-dose-only effect, or another doubt; inactive = no such curve, though single readings can be large; an effect the other way counts as inactive or inconclusive.

SMILES	Giardia kill	VP16 counter	BRCA1 expr act	RORg inh	ELG1 DNA repair	p53 reactivator
CC(=O)c1ccc(NC(=O)Cn2cnc(S(=O)(=O)N3CCCCC3)c2)cc1	–	–	–	–	?	–
O=C(O)CSCC(=O)Nc1cc(C(F)(F)F)ccc1Cl	–	–	–	–	–	–
Cn1c2ccccc2c2cc(/C=N/NC(=O)c3ccccc3F)ccc21	–	?	–	?	23.1µM	–
O=C(NNC(=S)Nc1ccc(Br)cc1)c1ccc(N2CCOCC2)c([N+](=O)[O-])c1	–	13µM	–	13µM	–	–
Cc1ccc(CNC(=O)CN2C(=O)NC3(CC(C)CC(C)(C)C3)C2=O)cc1 (centres undefined)	–	·	–	·	–	–
O=C(CC(=O)c1ccccc1O)c1ccc(F)cc1	–	?	–	14.1µM	?	?
Cc1cccc(/C=N\NC(=O)c2ccc(Cl)cc2)c1O	–	12.6µM	–	6.31µM	?	?
Cc1[nH]nc2cn[nH]c12	–	–	–	–[10 µM]	13µM	–
COc1ccc2cc(CN(C(=O)Nc3ccccc3OC)C3CCCC3)c(=O)[nH]c2c1	–	–	–	–	?	–
Cn1nnnc1N=N/C(=N/Nc1ccccc1)c1ccccc1	?	2.2µM	–	0.35µM	?	?
CCn1c(CSc2nc3ccccc3s2)n[nH]c1=S	–	10µM	–	2.5µM	?	–
COc1ccccc1NC(=S)NNC(=O)c1nn(C)cc1Cl	–	?	–	10µM	–	–
CN(CC(=O)Nc1cccc(F)c1)C(=O)CNC(=O)Cc1cccc2ccccc12	–	·	–	·	–	–
Cc1cc(=O)n2[nH]c(SCc3ccc(Cl)cc3)nc2n1	–	–	–	–	–	–
N#Cc1ccccc1/C=N/Nc1nc(-c2ccccc2)c2cc(Br)ccc2n1	–	–	–	11µM	?	–
CN(Cc1cc(Cl)cc(Cl)c1)CC(C(=O)c1ccccc1)c1ccccc1 (centres undefined)	–	·	–	·	·	·
Cc1cccc(NC(=O)c2cccnc2)c1C	–	–	–	–	–	·
COC(=O)[C@@]1(Cc2ccc(OC)cc2)[C@H]2c3cc(C(=O)N4CCCC4)n(Cc4ccc(S(C)(=O)=O)cc4)c3C[C@H]2CN1C(=O)c1ccccc1	·	–	–	–	·	·
O=c1ccn(-c2cccc(C(F)(F)F)c2)nc1-c1ccn(-c2ccccc2F)n1	–	–	–	–	?	–
CCCN(C(=O)c1cn(CC(C)C)c(=O)c2cc(OC)c(OC)cc12)c1cccc(C)c1	·	·	–	·	·	·
O=C(c1ccc2c(=O)n(C3CCCC3)c(=S)[nH]c2c1)N1CCCCCC1	–	1µM	–	1.3µM	1.8µM	–
Cc1n[nH]c(C)c1CCc1nc2c3ccccc3nc(SCC(N)=O)n2n1	–	–	–	–	23.1µM	–
COc1ccc(-c2cc(NC(=O)c3cncn3-c3ccccc3)ccc2OC)cc1	–	–	–	–	?	–
CC(C)c1ccc(CC(NC(=O)c2ccccc2)C(=O)NCC(=O)O)cc1 (centres undefined)	–	–	–	–	–	–
Oc1c(CN2CCc3ccccc3C2)cc(Cl)c2cccnc12	–	1.1µM	–	0.79µM	?	?
SMILES	Giardia kill	VP16 counter	BRCA1 expr act	RORg inh	ELG1 DNA repair	p53 reactivator
COc1ccc(C(=O)/C=C/Nc2ccc(S(=O)(=O)Nc3cccc(C(C)=O)c3)cc2)cc1	–	5.6µM	–	–	23µM	–
Cc1cc(C(=O)CCC(=O)N2CCN(c3ccccc3)CC2)c(C)s1	–	·	–	·	–	–
O=C(NC1CC2CCC(C1)N2Cc1ccccc1)c1ccccc1Br (centres undefined)	–	–	–	–	–	·
CCCCCN1C=CC(=C2C(=O)c3ccccc3C2=O)C=C1	-92	1.3µM	?	1.1µM	?	–
Cc1cc(NC(=S)Nc2cccnc2)ccc1Br	–	?	–	12.6µM	–	–
Cc1ccc(-n2c(C)nc3c(cnn3-c3ccc(F)cc3)c2=O)cc1	–	8.91µM	–	–	?	–
O=C(Nc1ccccc1)[C@@]12C[C@@H]1/C(=N/O)c1ccccc1O2	·	–	·	?	·	·
Cc1ccc(N2C(=O)Cc3ccccc3C2=O)cc1	–	–	–	–	–	–

Compound activity (PubChem BioAssay)
